The campaign covered roughly 310,000 compounds. About 14,000 (4.5%) showed an effect of 50% or more. Effects have a minus sign here. Shown is part of a subset that was picked to be rich in strong results.
Target: human ether-à-go-go-related gene (hERG) potassium channel (human, UniProt Q12809)
Experiment: primary screen, population patch clamp on CHO cells stably expressing hERG; higher = less effect of the substance
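Further: peak tail current of the secondary pulse compared with the same well before compound.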

Sequence of human ether-à-go-go-related gene (hERG) potassium channel (Q12809 whole entry, looked up): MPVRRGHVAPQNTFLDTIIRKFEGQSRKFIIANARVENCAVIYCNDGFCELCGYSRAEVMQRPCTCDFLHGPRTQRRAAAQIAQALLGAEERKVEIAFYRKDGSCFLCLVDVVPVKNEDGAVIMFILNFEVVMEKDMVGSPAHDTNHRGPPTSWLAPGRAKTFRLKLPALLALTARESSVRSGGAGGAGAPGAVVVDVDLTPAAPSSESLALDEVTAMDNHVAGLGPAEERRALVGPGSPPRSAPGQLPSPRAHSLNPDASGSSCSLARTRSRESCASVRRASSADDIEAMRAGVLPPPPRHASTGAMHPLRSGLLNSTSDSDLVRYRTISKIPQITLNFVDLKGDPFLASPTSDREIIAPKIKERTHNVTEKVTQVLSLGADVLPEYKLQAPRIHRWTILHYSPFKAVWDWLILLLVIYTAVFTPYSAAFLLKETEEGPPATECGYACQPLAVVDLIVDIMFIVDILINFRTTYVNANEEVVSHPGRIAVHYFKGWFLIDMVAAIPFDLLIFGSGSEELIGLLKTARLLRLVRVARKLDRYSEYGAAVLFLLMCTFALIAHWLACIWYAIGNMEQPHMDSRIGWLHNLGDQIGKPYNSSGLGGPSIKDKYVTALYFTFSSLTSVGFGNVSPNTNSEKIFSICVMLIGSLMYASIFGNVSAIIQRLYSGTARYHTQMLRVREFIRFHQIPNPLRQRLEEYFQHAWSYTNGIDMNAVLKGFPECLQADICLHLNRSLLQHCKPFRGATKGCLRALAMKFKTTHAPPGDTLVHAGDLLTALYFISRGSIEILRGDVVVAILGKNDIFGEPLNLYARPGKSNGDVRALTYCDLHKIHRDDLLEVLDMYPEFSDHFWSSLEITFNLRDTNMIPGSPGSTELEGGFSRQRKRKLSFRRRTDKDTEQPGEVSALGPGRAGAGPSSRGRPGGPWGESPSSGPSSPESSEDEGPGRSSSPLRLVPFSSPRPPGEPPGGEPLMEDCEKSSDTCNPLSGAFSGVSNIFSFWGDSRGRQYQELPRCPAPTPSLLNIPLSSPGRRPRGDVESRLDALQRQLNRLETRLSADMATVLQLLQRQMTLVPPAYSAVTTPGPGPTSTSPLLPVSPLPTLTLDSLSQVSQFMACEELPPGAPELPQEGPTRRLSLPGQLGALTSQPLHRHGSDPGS

SMILES | hERG current change (%, negative = inhibition) at 10uM [%]
CCC(C)(C)n1nnnc1C(c1ccc2ncccc2c1)N1CCN(Cc2ccc3c(c2)OCO3)CC1 (centres unmarked) | -69.7
O=C(NCc1ccc2c(c1)OCO2)c1ccncc1 | -12.6
CCCOc1ccc(S(=O)(=O)N2CCOCC2)cc1[N+](=O)[O-] | -57.8
Cc1ccc(-c2c[n+](CC(=O)Nc3ccccc3C)c3n2CCC3)cc1.[Cl-] | -5.42
COCCCNC(=O)c1ccc2c(=O)n(Cc3ccccc3OC)c(=S)[nH]c2c1 | 6.43
N#Cc1ccccc1/C=N/Nc1nc(-c2ccccc2)c2cc(Cl)ccc2n1 | -46.3
Nc1ccc(O)cc1C(=O)OCC(=O)c1ccc(C2CCCCC2)cc1 | 8.51
O=C(CCCN1C(=O)C2CC=CCC2C1=O)Nc1ccccc1F (centres unmarked) | 1.61
CCOc1ccc(Nc2nc3c(C)cccc3cc2C#N)cc1 | 4.76
CCNc1nc(NCC)nc(SCCOC(=O)c2ccccc2)n1 | -39.4
CC(=O)c1ccc(NC(=O)C2CCCN2S(=O)(=O)c2ccc(F)cc2)cc1 (centres unmarked) | -16.6
O=C(CN1C(=O)NC2(CCCC2)C1=O)N1CCN(S(=O)(=O)c2ccccc2[N+](=O)[O-])CC1 | 7.61
COc1ccc2nc(C)cc(Nc3ccc(C(=O)O)cc3)c2c1 | 39.5
COc1ccc2cc3cc(C(=O)NCCC(C)C)oc3nc2c1 | 6.93
C/C(=N/NC(=O)c1ccc(Br)o1)c1cccc(NC(=O)c2ccc(F)cc2)c1 | -58.9
CCN1CCN(CCOc2cccc(Oc3ccccc3)c2)CC1.O=C(O)C(=O)O | -61.1
N#Cc1c(N2CCN(C(=O)c3ccco3)CC2)nc(-c2ccccc2)c2c1CCCC2 | -5.84
CCOc1[nH]n(-c2ccccc2)c(=O)c1C=Nc1ccccc1 | -2.58
COc1ccc(COC(=O)Nc2c(SC)nsc2SC)cc1 | 11.5
O=C(Nc1cccc(S(=O)(=O)N2CCCC2)c1)c1ccncc1 | -46.5
CC(C)N1CCN(Cc2ccc(OCc3ccccc3)cc2)CC1CCO (centres unmarked) | -51.6
CC(C)CCN1CCN(Cc2cccn2-c2ccccn2)CC1CCO (centres unmarked) | -75.5

SMILES | hERG current change (%, negative = inhibition) at 10uM [%]
COP(=O)(OC)C(Nc1ccccn1)c1ccccc1 (centres unmarked) | 26.6
Cc1ccc(OCC(=O)N/N=C/C=C/c2ccco2)cc1 | -45.9
O=C(NCCN1CCOCC1)c1cc(-c2ccc(Br)cc2)on1 | -22
COc1ccc(NC(=O)CN2CCN(C(=S)NC3CCCC3)CC2)cc1 | -39.1
CC(=O)Nc1ccc(NC(=O)CSc2ccc(-c3cccs3)nn2)cc1 | 11.4
COc1ccc(CCN(Cc2cc3cc(C)ccc3[nH]c2=O)C(C)=O)cc1OC | -6.87
CCN(CC)CCCN=Cc1c(O)n(-c2cccc(C)c2)c(=O)c2ccccc12 | -42.8
O=C(COc1ccccc1)NCC1(N2CCCCC2)CCCCC1 | -30
O=C(C1CCCN(c2ncnc3c2nc2n3CCCCC2)C1)N1CCCCC1 (centres unmarked) | -18.2
Cc1ccc2c(c1)C(c1ccc(F)cc1)N(C(=O)c1cc3ccccc3oc1=O)CC(=O)N2 (centres unmarked) | -55
Cl.c1ccc(-c2nc(NCc3ccco3)c3ccccc3n2)cc1 | -33.4
C[C@H]1CN=C(Nc2ccccc2)N1CCC1CCCCC1 | -46.8
CNC(=O)CSc1nnc(-c2ccco2)n1-c1cccc(C)c1 | -4.75
COC(=O)c1ccc(Oc2cc(C)nc(Cl)n2)cc1 | 13.9
O=C(C1CC1)N1CCN(c2ccc(O)cc2)CC1 | -17.3
CN(CC(=O)Nc1ccccc1Cl)C(=O)COC(=O)CNC(=O)c1ccc(Br)o1 | -61.4
COc1ccc(OC)c(Nc2ncnc3ccccc23)c1.Cl | -18.6
FC(F)Oc1ccc(NC(=S)NCc2nc3ccccc3[nH]2)cc1 | -79.2
OC(c1ccc(F)cc1)(c1ccc(F)cc1)[C@@H]1CCCN1 | 7.57
Cc1ccc(-c2cccc(CN3CCN(C4CCN(C(C)C)CC4)C(CCO)C3)c2)o1 (centres unmarked) | -59.4
O=C(Nc1cccc2[nH]ncc12)c1ccc(F)cc1 | -17.4
O=C(NNC(=O)c1ccccc1F)c1ccc(-n2cncn2)c([N+](=O)[O-])c1 | 7.74
